Source: PubChem BioAssay
Hedgehog inh – Hedgehog pathway signaling inhibitors, primary screen, luminescence, Shh-LIGHT2 cells, Gli-luciferase; hit rate 2.1% among 22,000; AID 2313, 2010; Shh-LIGHT2 Gli-luciferase reporter, 30 h; inhibition, % (concentration not given with the values);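 active means mean inhibition across valid replicates above about 65%, limit read from the data; inconclusive means mean under the limit, yet half or more replicates past it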;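 further: pathway switched on by Shh-conditioned medium diluted 1 in 25 in low serum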
YB-1 expr inh – inhibitors of YB-1 gene expression, primary screen, cell-based, fluorescence; U2OS, qRT-PCR YB-1 vs CDIP delta delta Cp, 16 h; hits give high values; zero = DMSO, each unit about twofold; delta delta Cp (YB-1 minus CDIP) (no concentration beside the values); hit rate 0.37% among 30,000;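 active means delta delta Cp rounded down to an integer at or above 3, about 3 SD of DMSO wells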;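 further: higher means less YB-1 transcript or more CDIP transcript relative to DMSO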
MITF inh – inhibitors of MITF, primary screen, MITF inhibitor project, cell-based, luminescence; inhibition, % (test concentration not listed); AID 2240, 2010; hit rate 0.28% among 37,000; TRPM1 promoter luciferase, 24 h; in the data active means inhibition above about 85%; inconclusive means no clear call, values can overlap the other calls; inactive means below about 68%;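 further: human melanocyte line stably carrying TRPM1 promoter luciferase reporter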
The depositor's hits bear a star; u = inconclusive; x = no result given. The entries come from a sample that favours hits as a whole.

SMILES | Hedgehog inh | YB-1 expr inh | MITF inh
Cc1ccc(NC(=O)c2ccc(CSc3ncnc4nc[nH]c34)cc2)cc1 | 13.6 | 0.113 | -58.5
C[C@@H]1CN([C@H](C)CO)C(=O)c2cc(NS(=O)(=O)c3ccccc3)ccc2O[C@@H]1CN(C)Cc1ccc(Oc2ccccc2)cc1 | 88.1* | 0.0189 | 34.9
Cc1ccc(S(=O)(=O)N(C)C[C@@H]2Oc3c(NC(=O)Nc4ccccc4)cccc3C(=O)N([C@@H](C)CO)C[C@@H]2C)cc1 | 106.6* | 0.177 | 10.1
CC(C)(C)c1csc(=Nc2ccc(F)cc2F)o1 | x | -0.387 | -67.7
O=C(O)C1C2C=CC(O2)C1C(=O)Nc1ccc(S(=O)(=O)N2CCc3ccccc32)cc1 (stereo not given) | x | x | -4.4
Cc1ccc(Cn2nc(C)cc2C(=O)Sc2ccccc2)cc1 | 28.5 | 0.116 | 7.0
C[C@H](CO)N1C[C@H](C)[C@H](CN(C)S(=O)(=O)c2ccc(F)cc2)Oc2c(NC(=O)Nc3ccccc3)cccc2C1=O | 99.6* | 0.203 | -14.1
C[C@H]1CN([C@@H](C)CO)C(=O)c2cccc(NS(=O)(=O)c3ccccc3)c2O[C@@H]1CN(C)Cc1ccc(Cl)c(Cl)c1 | 1.9 | -0.0917 | -9.9
Cc1csc2sc(-c3ccnc(SCC(=O)NCc4ccccc4)n3)c(C)c12 | x | 0.261 | -4.5
Cc1c(Cl)cccc1NC(=O)CN(c1cccc(F)c1)S(C)(=O)=O | x | x | 9.5
C[C@H](CO)N1C[C@H](C)[C@H](CN(C)S(=O)(=O)c2ccc(Cl)cc2)Oc2c(NC(=O)NC3CCCCC3)cccc2C1=O | 122.4* | 0.229 | 62.9
COc1cc(C(=O)OC[C@@]2(O)CO[C@H](OC3C(CO)OC(OC(C)/C=C/C4(O)C(C)CC(O)CC4(C)C)C(O)C3O)[C@@H]2O)cc(OC)c1O (stereo not given in full) | -29.4 | 3.52* | -6.9
CCOC(=O)c1c(-c2ccccc2)oc2ccc(O)c(CSCC(=O)Nc3ccccc3)c12 | x | 9.59* | 19.5
O=C(O)C1C2CCC(C2)C1C(=O)c1ccccc1 (stereo not given) | -23.2 | 0.207 | 20.5
C[C@@H]1CN([C@H](C)CO)C(=O)c2cccc(NC(=O)Nc3ccc(F)cc3)c2O[C@@H]1CN(C)C(=O)Nc1cccc2ccccc12 | -125.9 | 0.0671 | -0.7
O=c1oc(Cl)c(Cl)c2ccccc12 | 78.6* | 0.187 | 46.1
COc1ccc(NC(=O)Nc2ccc3c(c2)C(=O)N([C@@H](C)CO)C[C@H](C)[C@@H](CN(C)Cc2ccc(Oc4ccccc4)cc2)O3)cc1 | 3.3 | 0.612 | -9.8
O=C1O[C@@H](c2ccccc2)[C@@H](c2ccccc2)N2[C@@H](c3ccccc3OCCO)[C@]3(C(=O)Nc4ccc(C#CC5(O)CCCCCC5)cc43)[C@@H](C(=O)Nc3nc4ccccc4s3)[C@H]12 | x | 0.294 | x
Cc1cccc(-c2nnc(SCC(=O)Nc3c(Cl)cc(Cl)cc3Cl)o2)c1 | x | x | 7.7
C[C@H](CO)N1C[C@H](C)[C@H](CN(C)S(=O)(=O)c2ccc(Cl)cc2)Oc2c(NC(=O)Nc3ccccc3)cccc2C1=O | 117.0* | -0.279 | -0.8
C[C@@H]1CCCCO[C@H](CN(C)C(=O)CCC(F)(F)F)[C@@H](C)CN([C@H](C)CO)C(=O)c2cc(N(C)C)ccc2O1 | -7.7 | 9.88* | -2.5
COC(=O)C1=CN(C2CC2)C=C(C(=O)OC)C1c1ccccc1 | 9.1 | 0.0789 | 13.2
O=C(OCCn1ncc2ccccc2c1=O)c1cccs1 | -50.8 | 0.242 | -22.4
COc1ccc(N=Cc2c(O)ccc3oc4c(c23)CCCC4)cc1 | 0.0 | -0.155 | 9.6
O=C(NCCO)c1cc[n+](CC(=O)c2cccs2)cc1 | x | -0.451 | 0.0
SMILES | Hedgehog inh | YB-1 expr inh | MITF inh
C[C@H](CO)N1C[C@H](C)[C@@H](CN(C)S(=O)(=O)c2ccc(Cl)cc2)Oc2c(NC(=O)Nc3ccccc3)cccc2C1=O | -87.9 | -0.323 | -13.8
Oc1ccc(-c2nc(-c3ccc(F)cc3)c(-c3ccncc3)[nH]2)cc1 | 73.9* | 0.026 | -27.8
C=C(C(=O)O[C@H]1C/C(C)=C\CC/C(CO)=C\[C@H]2OC(=O)C(=C)[C@H]12)C(O)CO (stereo not given in full) | 17.6 | 0.927 | -32.8
C[C@H](CO)N1C[C@H](C)[C@@H](CN(C)Cc2ccc(Cl)c(Cl)c2)Oc2c(NC(=O)C3CCOCC3)cccc2C1=O | -2.0 | 0.67 | -9.9
COc1cc(-c2ccccn2)nc(/C=N/O)c1S(C)=O (stereo not given) | 82.8* | 0.0718 | x
Cc1nnc(NC(C)C)s1 | 0.8 | -0.533 | 8.3
C[C@@H]1CN([C@H](C)CO)C(=O)c2cc(NS(=O)(=O)c3ccccc3)ccc2O[C@H]1CN(C)Cc1ccc(Oc2ccccc2)cc1 | 42.2 | 0.15 | 8.6
C[C@@H]1CN([C@@H](C)CO)C(=O)c2cccc(NC(=O)Nc3ccc(F)cc3)c2O[C@H]1CN(C)S(=O)(=O)c1ccc(Cl)cc1 | 4.4 | -0.268 | 8.5
Cc1csc2sc(-c3ccnc(SCC(=O)c4ccccc4)n3)c(C)c12 | 70.3* | 0.165 | -24.0
NNC(=O)CNc1ccc2c(c1)OCO2 | -7.4 | -0.249 | 6.8
CCN1C(=O)/C(=C2\SC(=S)N(c3ccc(OC)cc3)C2=O)c2ccccc21 | x | 0.0299 | -60.6
